Experimental data published in PubChem BioAssay (NCATS).
Results filed as inconclusive are left out. Activity calls are given as the source filed them. Calls follow the shape of the dose curve; as a rule, active = well fitted cell-killing curve with a large enough effect; inconclusive = small, poorly fitted or top-dose-only effect; inactive = no such curve, though single readings can be large or run the other way.

Assay: qHTS of pediatric cancer cell lines to identify multiple opportunities for drug repurposing: Primary screen for LAN-5 cells (AID 1347100)
Conditions: LAN-5 neuroblastoma viability, CellTiter-Glo luminescence, 48 h; series mostly up to 46 µM; activity change, negative = cytotoxic: at the top concentration
Description: Drug repurposing or repositioning has been offered as a strategy for drug development in oncology programs. This approach has special potential for childhood cancers and other rare or orphan diseases, where the expected return on new drug development has been a disincentive to pharmaceuticals.
In this project we exploit the poly-pharmacology of drugs to discover new indications via phenotypic screening of a panel of 19 well-characterized cell lines derived from solid tumors seen in children and adolescents. The goal is to identify approved drugs with previously unrecognized anticancer properties that has the potential to reveal new mechanisms and biological processes involved in carcinogenesis or drug resistance. We employed a titration-based paradigm (quantitative high-throughput screening or qHTS), where all compounds were tested at multiple concentrations for their effect on cell viability. Concentration-response curves (CRCs) were derived directly from the primary screen, and both potency and efficacy values were used to identify compounds with robust bioactivity profiles. We screened the NIH Chemical Genomics Center (NCGC) Pharmaceutical Collection (NPC) and Mechanism Interrogation Plate (MIPE) small molecule collections of approved and investigational compounds against these cell lines; and measured metabolically active cells after 48 hours of compound treatment as a proxy for cell viability.
Assay Submitter: Nathalia J. Martinez, National Center for Advancing Translational Sciences, National Institutes of Health, Rockville, MD, USA; email: natalia.martinez@nih.gov
[1] Shen, M et al. Quantitative high-throughput phenotypic screening of pediatric cancer cell lines identifies multiple opportunities for drug repurposing. Oncotarget 2017 Dec 19;9(4):4758-4772. PMID 29435139.
The cells were obtained from University of North Carolina (UNC), Pediatric Preclinical Testing Program (PPT), and Coriell Institute (CI).
qHTS cell viability assay:
Cells were assayed in growth media at a density of 500-1,000 cells/well. Five microliters of cells were dispensed into 1,536-well, white, solid-bottom, TC-treated plates (Greiner Bio One) using a multidrop dispenser and incubated at 37 degrees C, 5% CO2, under a humidified atmosphere for 5 hours. Twenty-three nanoliters of compounds and controls (neutral control DMSO or positive control bortezomib at final concentration of 2.3 µM) were subsequently transferred by Kalypsys pintool. For primary screens, the MIPE collection was tested at 11-point dilutions (final concentrations range from 0.78 nM to 46 µM) and the NPC collection at 8-point dilutions (final concentrations range from 0.59 nM to 46 µM). Compounds tested in follow-up screens were assayed at 11-point dilutions. Cells were incubated for 48 hours, followed by addition of 3 µL of CellTiter-Glo (Promega). After a 15 min incubation at room temperature, samples were analyzed for luminescence intensity using a ViewLux High-throughput CCD imager equipped with clear filters.
Potency is read from the fitted curve at half-maximal effect.

**Q.** Which “activity change, negative = cytotoxic” value does the source give for `NCCCC[C@H](N[C@@H](CCc1ccccc1)C(=O)O)C(=O)N1CCC[C@H]1C(=O)O` here?
**A.** 23.9% (inactive)

**Q.** With `CNC(=O)CN(CCN(CCN(CC(=O)[O-])CC(=O)NC)CC(=O)[O-])CC(=O)[O-].O.[Gd+3]` as the molecule, how does the “activity change, negative = cytotoxic” value read?
**A.** 16.2% (inactive)

**Q.** Which “activity change, negative = cytotoxic” value does the source give for `COc1cc(N)c(Cl)cc1C(=O)NC1CCN(CCCOc2ccc(F)cc2)CC1OC` (stereo not given) here?
**A.** -13.6% (inactive)

**Q.** Which “activity change, negative = cytotoxic” value does the source give for `Cc1ccc(C(=O)C(C)CN2CCCCC2)cc1` (stereo not given) here?
**A.** -11% (inactive)

**Q.** Which “activity change, negative = cytotoxic” value does the source give for `COC(=O)CCc1ccc(OCC(O)CNC(C)C)cc1` (stereo not given) here?
**A.** -7.13% (inactive)

**Q.** Which “activity change, negative = cytotoxic” value does the source give for `CCN1CCC[C@H]1CNC(=O)c1c(OC)ccc(Br)c1OC` here?
**A.** 2.64% (inactive)

**Q.** For `O=C(OCC(O)CO)c1ccccc1Nc1ccnc2cc(Cl)ccc12` (stereo not given), which “activity change, negative = cytotoxic” value is on record?
**A.** -4.38% (inactive)

**Q.** Which “activity change, negative = cytotoxic” value does the source give for `Cc1c(N(C)CS(=O)(=O)O)c(=O)n(-c2ccccc2)n1C` here?
**A.** 23.8% (inactive)

**Q.** With `Nc1ccc(C(=O)O)cc1` as the molecule, how does the “activity change, negative = cytotoxic” value read?
**A.** 25.3% (inactive)

**Q.** With `CCCOC(C(=O)OC1CCN(C)CC1)(c1ccccc1)c1ccccc1` as the molecule, how does the “activity change, negative = cytotoxic” value read?
**A.** -16.7% (inactive)

**Q.** Which “activity change, negative = cytotoxic” value does the source give for `CC(C)COC(=O)c1ccc(N)cc1` here?
**A.** 12.7% (inactive)

**Q.** For `CC(C)N=C(N)/N=C(\N)Nc1ccc(Cl)cc1`, which “activity change, negative = cytotoxic” value is on record?
**A.** -6.68% (inactive)

**Q.** With `O=C(COc1ccc(Cl)cc1)N1CCN(Cc2ccc3c(c2)OCO3)CC1` as the molecule, how does the “activity change, negative = cytotoxic” value read?
**A.** -18.4% (inactive)

**Q.** For `CCN(CCCCOC(=O)c1ccc(OC)c(OC)c1)C(C)Cc1ccc(OC)cc1` (stereo not given), which “activity change, negative = cytotoxic” value is on record?
**A.** -15.5% (inactive)

**Q.** With `C[n+]1c2cc(N)ccc2cc2ccc(N)cc21` (tested in a mixture with another compound) as the molecule, how does the Potency read?
**A.** 5.96 µM (active)

**Q.** With `Oc1ccc(O)cc1` as the molecule, how does the Potency read?
**A.** 7.5 µM (active)

**Q.** For `C/C=C/c1ccc(OC)cc1`, which “activity change, negative = cytotoxic” value is on record?
**A.** 10% (inactive)

**Q.** For `CN1[C@@H]2CC[C@H]1CC(OC(=O)c1c[nH]c3ccccc13)C2` (stereo not given in full), which “activity change, negative = cytotoxic” value is on record?
**A.** 1.11% (inactive)

**Q.** With `CC(C)(C(=O)c1cccnc1)c1cccnc1` as the molecule, how does the “activity change, negative = cytotoxic” value read?
**A.** 1.07% (inactive)

**Q.** For `CCCC(=O)Nc1ccc(OCC(O)CNC(C)C)c(C(C)=O)c1` (stereo not given), which “activity change, negative = cytotoxic” value is on record?
**A.** 12.1% (inactive)

**Q.** With `CCCN1CCCC[C@H]1C(=O)Nc1c(C)cccc1C` as the molecule, how does the “activity change, negative = cytotoxic” value read?
**A.** -0.0355% (inactive)

**Q.** With `CO/N=C1\CN(c2nc3c(cc2F)c(=O)c(C(=O)O)cn3C2CC2)CC1CN` (stereo not given) as the molecule, how does the “activity change, negative = cytotoxic” value read?
**A.** -11% (inactive)

**Q.** With `O=C1OCCN1/N=C/c1ccc([N+](=O)[O-])o1` as the molecule, how does the “activity change, negative = cytotoxic” value read?
**A.** -29.9% (inactive)

**Q.** For `CN(C)CC/C=C1/c2ccccc2COc2ccc(CC(=O)O)cc21`, which “activity change, negative = cytotoxic” value is on record?
**A.** 14% (inactive)

**Q.** For `CCOC(=O)[C@H](CCc1ccccc1)N[C@@H](C)C(=O)N1Cc2ccccc2C[C@H]1C(=O)O`, which “activity change, negative = cytotoxic” value is on record?
**A.** -3.67% (inactive)

**Q.** For `CC(=O)OCC(=O)[C@@]12OC(C)(C)O[C@@H]1C[C@H]1[C@@H]3C[C@H](F)C4=CC(=O)C=C[C@]4(C)[C@@]3(F)[C@@H](O)C[C@@]12C`, which “activity change, negative = cytotoxic” value is on record?
**A.** -13.8% (inactive)

**Q.** With `NCCC(O)(P(=O)(O)O)P(=O)(O)O` as the molecule, how does the “activity change, negative = cytotoxic” value read?
**A.** 12.6% (inactive)

**Q.** For `CCN(CCCc1ccccc1)CCCc1ccccc1`, which “activity change, negative = cytotoxic” value is on record?
**A.** -19.2% (inactive)

**Q.** With `COC(=O)[C@@H]1CC2=CC(=O)CC[C@]2(C)[C@@]23O[C@@H]2C[C@@]2(C)[C@@H](CC[C@@]24CCC(=O)O4)[C@H]13` as the molecule, how does the “activity change, negative = cytotoxic” value read?
**A.** -6.12% (inactive)

**Q.** For `CC(=O)OCC(=O)[C@@]1(O)[C@H](C)C[C@H]2[C@@H]3CCC4=CC(=O)C=C[C@]4(C)[C@@]3(F)[C@@H](O)C[C@@]21C`, which “activity change, negative = cytotoxic” value is on record?
**A.** 16.3% (inactive)

**Q.** With `COc1c2occc2c(OC)c2c(=O)cc(C)oc12` as the molecule, how does the “activity change, negative = cytotoxic” value read?
**A.** 17.5% (inactive)

**Q.** With `CN1C(CCl)Nc2cc(Cl)c(S(N)(=O)=O)cc2S1(=O)=O` (stereo not given) as the molecule, how does the “activity change, negative = cytotoxic” value read?
**A.** 0.475% (inactive)

**Q.** Which “activity change, negative = cytotoxic” value does the source give for `CCCCCCCCCCCCCCNCCO` here?
**A.** -20% (inactive)

**Q.** With `NC(=O)c1cc[n+](CC2=C(C(=O)[O-])N3C(=O)[C@@H](NC(=O)Cc4cccs4)[C@H]3SC2)cc1` as the molecule, how does the “activity change, negative = cytotoxic” value read?
**A.** 13% (inactive)

**Q.** With `CCOc1ccc(NC(=O)CC(C)O)cc1` (stereo not given) as the molecule, how does the “activity change, negative = cytotoxic” value read?
**A.** 1.47% (inactive)

**Q.** For `COc1cc(/C=C/C(=O)O[C@H]2CC[C@]34C[C@]35CC[C@]3(C)[C@@H]([C@H](C)CCC=C(C)C)CC[C@@]3(C)[C@@H]5CC[C@H]4C2(C)C)ccc1O`, which “activity change, negative = cytotoxic” value is on record?
**A.** 16.1% (inactive)

**Q.** With `OC(CCN1CCCCC1)(c1ccccc1)c1ccccc1` as the molecule, how does the “activity change, negative = cytotoxic” value read?
**A.** 5.5% (inactive)

**Q.** Which “activity change, negative = cytotoxic” value does the source give for `NC(=O)CC[C@@H]1NC(=O)[C@H](Cc2ccccc2)NC(=O)[C@H](Cc2ccc(O)cc2)NC(=O)CCSSC[C@@H](C(=O)N2CCC[C@H]2C(=O)N[C@@H](CCCN=C(N)N)C(=O)NCC(N)=O)NC(=O)[C@H](CC(N)=O)NC1=O` here?
**A.** 15.1% (inactive)

**Q.** Which “activity change, negative = cytotoxic” value does the source give for `CCN(CC)CCNC(=O)COc1ccc(Cl)cc1` here?
**A.** 4.62% (inactive)

**Q.** With `Oc1cc(O)c2c(c1)O[C@H](c1ccc(O)c(O)c1)[C@H](O)C2` as the molecule, how does the “activity change, negative = cytotoxic” value read?
**A.** 12.7% (inactive)
